# Vif imaging: inhibitors of HIV Vif; HEK293T cells, Vif self-association by quenched fluorescence, imaging, 24 h; inhibition, % at 7.49 µM; actives 0.35% (n = 340,000); in the data active = inhibition above about 50%, passing the limit was not always enough
# SMARCA2 activ: SMARCA2 function activation, primary screen | MG213 cells, MMTV-luciferase reporter, dexamethasone, overnight | actives 1% (n = 370,000) | activation, % at 9.1 µM; in the data active = activation above about 7.8%
# NadD inh: blocks S. aureus nicotinate mononucleotide adenylyltransferase; actives 0.78% (n = 360,000); purified NadD enzyme, colorimetric absorbance read-out; AID 602399; inhibition, % at 20 µM; in the data active = inhibition above about 26%
# esBAF inh: SWI/SNF esBAF complex inhibition; mouse ES cells, Bmi1-luciferase knock-in reporter, 24 h; 100% = twice the neutral-well signal; reporter increase, % at 12.5 µM; AID 602393; actives 2% (n = 350,000); in the data active = activation above about 40%;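 also: a rise in the Bmi1 reporter signal indicates esBAF inhibition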
# NR3A LBD binder: modulates the human NR3A ligand-binding domain; NR3A LBD differential scanning fluorimetry, Tm shift; 0% = protein alone, 100% = glycine-bound protein; Tm shift relative to glycine control, % at 25 µM; actives 2.5% (n = 340,000);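 active = melting temperature shift of at least 10% of the positive control shift, at one fixed dose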
# SKN-1 inh: C. elegans SKN-1 inhibition. C. elegans VP596 Pgst-4::GFP/RFP ratio, acrylamide-induced, 24 h. inhibition, % at 21.8 µM. actives 0.49% (n = 360,000). AID 624304;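 active = interference check ratio from 0.5 to 1.5 plus GFP to RFP signal ratio inhibition reaching or exceeding a fixed threshold, cut at about 30% in these data, passing the limit was not always enough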
# NadD conf: confirmation of Staphylococcus aureus NadD inhibitors; actives 13% (n = 2,000); shares compounds with NadD inh; purified S. aureus NadD, colorimetric enzyme assay; inhibition, % at 20 µM; in the data active = inhibition mostly above about 42%, no sharp cut-off; inactive = mostly below about 42%
# A number is an active result; 0 = inactive; - = no result given. Hits are enriched below; roughly 5.2% of the tested compounds scored in any of these assays.
SMILES,Vif imaging,SMARCA2 activ,NadD inh,esBAF inh,NR3A LBD binder,SKN-1 inh,NadD conf
Cc1ccc(-n2nc3c(c2NC(=O)c2cccs2)CSC3)cc1,0,0,56,0,0,0,77
O=C(CC1CC1)Nc1ccc2c(c1)[C@@H]1C[C@H](CC(=O)NC3CCCCC3)O[C@H](CO)[C@@H]1O2,-,-,-,0,-,-,-
Nc1cccc2c(=O)c3ccccc3[nH]c12,0,0,29,0,0,0,0
CCCNC(=O)[C@@H]1[C@@H](CO)[C@@H]2Cn3c(ccc(-c4cccnc4)c3=O)[C@@H]2N1C(=O)c1ccccc1F,-,-,-,0,-,-,-
COc1ccc(-c2cc(C(=O)NC3CCCC3)no2)cc1OC,0,0,0,-,0,0,-
COC(=O)C1=C(O)/C(=C\c2ccc(CNC(=O)C(=O)Nc3ccc(C)c(C)c3)o2)N=C1C,0,0,34,-,0,0,0
CCCOc1ccc(N)cc1N,0,0,44,0,0,0,0
Cc1cccc(-c2ccc([C@H]3[C@H](CO)N4CCCCN(Cc5cncnc5)C[C@@H]34)cc2)c1,-,-,-,0,-,-,-
Oc1ccc(C[C@H]2CNC(=S)N2C[C@H]2CCCN2C[C@H](Cc2ccccc2)N2C[C@H](Cc3ccc(O)cc3)N(CCc3ccccc3)C2=S)cc1,0,0,46,0,-,0,0
NC(=S)N/N=C/c1ccc(-c2cc(Cl)cc(Cl)c2)o1,0,0,38,0,0,0,0
COc1ccc(N=C(C)C2=C(O)c3ccccc3C2=O)cc1,0,0,0,-,0,0,-
CS(=O)(=O)N1[C@@H](C#N)[C@H](c2ccc(C#Cc3cccc(F)c3)cc2)[C@@H]1CO,-,-,-,0,-,-,-
Cn1c(SCC(=O)c2ccc(-c3ccccc3)cc2)nnc1-c1ccco1,0,0,32,0,0,0,0
O=C(N/N=C/c1ccc([N+](=O)[O-])o1)c1cn(-c2ccccc2)nc1-c1ccc(Cl)cc1,0,0,36,0,34,0,0
CCOc1ccccc1-c1cc(C(=O)N/N=C/c2ccc3c(c2)OCO3)c2ccccc2n1,0,0,35,-,0,0,0
O=c1[nH]c2cc3c(cc2cc1CN(Cc1ccccc1)Cc1nnnn1Cc1ccco1)OCCO3,0,0,33,0,0,0,0
Cn1ncc(Cl)c1C(=O)NC(=S)Nc1sc2c(c1C#N)CCCCC2,0,0,29,0,13,0,0
Nc1[nH]c(C(=O)c2ccccc2)c(-c2ccc(Cl)cc2Cl)c1C(=O)c1ccc(Cl)c(Cl)c1,-,0,36,-,-,0,0
Cc1ccccc1CNC1CCCCC1,0,0,0,-,0,0,-
COc1cc(OC)cc(C(=O)NCc2ccc3c(c2)cc(C)n3C)c1,0,0,0,-,0,0,-
C=CCN1CCc2nc(N)sc2CC1,0,0,30,0,0,0,0
O=C(Nc1ccc(S(=O)(=O)N2CCCCC2)cc1)c1ccc(F)cc1,0,0,0,0,0,0,-
COCCNC(=O)C[C@@H]1C[C@@H]2c3cc(NC(=O)C4CCC4)ccc3O[C@@H]2[C@H](CO)O1,-,-,-,0,-,-,-
COc1ccc(C2=NN(C(=O)CSc3nc(=O)n4cc(C)ccc4n3)C(c3ccc(C)cc3)C2)cc1 (centres undefined),0,0,49,-,0,0,0
C[C@@H]1CN([C@H](C)CO)C(=O)Cc2cc(NC(=O)C3CCCCC3)ccc2O[C@@H]1CN(C)Cc1ccc(C(=O)O)cc1,-,-,-,0,-,-,-
SMILES,Vif imaging,SMARCA2 activ,NadD inh,esBAF inh,NR3A LBD binder,SKN-1 inh,NadD conf
Cc1ccc(NC(=O)C(C)OC(=O)c2cc(=O)[nH]c3ccccc23)cc1S(=O)(=O)N1CCOCC1 (centres undefined),0,0,35,0,0,0,0
Cc1c(C(=O)O)oc2c(F)cccc12,0,0,0,-,0,0,-
O=C(Nc1ccc(Cl)cc1)C1C2CCC3C(CCC21)C3(Cl)Cl (centres undefined),0,0,0,0,0,0,-
CC1CCCC(C)N1c1nnc(NC(=O)c2cc(-c3ccc(Br)cc3)on2)s1 (centres undefined),0,0,41,0,0,0,0
COc1cc(C2C(C#N)=C(N)Oc3c2ccc2ccccc32)ccc1OCC(=O)Nc1ccc(C)cc1 (centres undefined),0,0,40,0,0,0,0
COc1ccc(-n2c(=S)[nH]c3c(sc(=S)n3-c3ccccc3)c2=O)c(OC)c1,0,0,30,0,0,0,0
Cc1ccccc1S(=O)(=O)N1CC[C@@H]2[C@H]1c1cc(C#Cc3ccccc3)ccc1N[C@@H]2CO,-,-,-,0,-,-,-
C/C=C/c1ccc([C@H]2[C@H](CO)N(C(=O)NCCC)[C@H]2CNC(=O)C2CC2)cc1,-,-,-,0,-,-,-
Cc1ccc(S(=O)(=O)N(C)CC(=O)Nc2nc3ccccc3s2)cc1,-,0,0,-,0,0,-
Cc1ccc(NC(=O)c2ccncc2)cc1S(=O)(=O)N(C)C,0,0,0,-,0,0,-
COCC#Cc1ccc2c(c1)O[C@@H](CN(C)C(=O)CN(C)C)[C@@H](C)CN([C@@H](C)CO)S2(=O)=O,-,-,-,0,-,-,-
Cc1noc(C)c1S(=O)(=O)N(C)C[C@@H]1OCCCC[C@H](C)Oc2ccc(NS(=O)(=O)c3cccs3)cc2C(=O)N([C@H](C)CO)C[C@@H]1C,-,-,-,0,-,-,-
O=C(Cn1nc(-c2ccccc2)ccc1=O)Nc1ccc(N2CCN(C(=O)c3cccs3)CC2)cc1,0,0,29,-,0,0,0
Cc1cc(C)c2cc(CN(Cc3ccc4c(c3)OCO4)Cc3nnnn3Cc3ccco3)c(=O)[nH]c2c1,0,0,37,0,0,0,0
O=C(N/N=C/c1ccc(F)cc1)c1cc(-c2ccco2)nc2ccccc12,0,0,45,0,0,0,81
O=C(N/N=C/c1cn(-c2ccccc2)nc1-c1cccs1)c1ccncc1,0,0,0,-,0,0,-
C[C@@H]1CN([C@@H](C)CO)C(=O)c2cc(C#C[C@@H](C)O)cnc2O[C@H]1CN(C)C(=O)Cc1ccccn1,-,-,-,0,-,-,-
NC(=O)c1c(NC(=O)COC(=O)c2ccc(S(=O)(=O)Nc3ccccc3)cc2)sc2c1CCCC2,0,0,35,-,0,0,0
O=C(CCC(=O)Nc1ccc(Br)cc1)N/N=C/c1ccccc1O,0,0,0,0,0,0,-
O=C(C1=C[C@@H]2[C@H]3C(=O)N(c4ccc(Cl)cc4)C(=O)[C@H]3[C@@H](C(=O)c3ccc(Cl)cc3)N2C=C1)c1ccccc1,0,0,43,-,0,0,0
O=C(CSc1nc2ccccc2o1)Nc1nc2ccccc2s1,0,0,0,0,0,0,-
O=C(N/N=C/c1coc2ccccc2c1=O)c1cn(-c2ccccc2)nc1-c1ccc(F)cc1,0,0,34,0,0,0,0

# Compound activity from PubChem.
